We go through ten compounds from PubChem BioAssay (EPA / NIEHS).

Assay [1] in a line: CCTE_Shafer_MEA_acute_per_network_burst_spike_number_std: CCTE's Neural Acute Assay for Standard Deviation of Number of Spikes in a Network Burst, Shafer Lab (AID 2284020).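 Also: fitted for decrease in spike-number SD versus DMSO so actives lower it.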 Summed up: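 Primary rat cortical neurons on 48-well MEAs (16 electrodes/well) recorded at DIV 13 or 15: 40-min baseline, then 40 min with compound (0.03-40 uM), 37 C. Value is percent change in SD of spikes per network burst, relative to DMSO.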

The nature of assay [2]: CCTE_Shafer_MEA_acute_per_network_burst_electrodes_number_mean: CCTE's Neural Acute Assay for Mean Number of Electrodes in a Network Burst, Shafer Lab (AID 2284021).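 Also: curves fitted for decreases only so hits reduce electrodes per burst.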 Summed up: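 Percent change from baseline was computed as mean electrode count per network burst, comparing 40 min recordings before and during compound (0.03-40 uM) exposure. Cultures were rat cortical neurons at DIV 13 or 15, recorded on MEAs at 37 C with an adaptive 8x rms threshold.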

The nature of assay [3]: CCTE_Shafer_MEA_acute_network_burst_percentage: CCTE's Neural Acute Assay for Percentage of Network Bursts, Shafer Lab (AID 2284022).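 Also: curves fitted for loss so actives lower network burst percentage.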 Summed up: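 Network burst percentage (spikes in network bursts divided by total spikes) recorded at 37 C over 40 min baseline and 40 min after compound, 0.03-40 uM, in rat cortical cultures at DIV 13 or 15. Analysed as percent change from baseline versus DMSO.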

The nature of assay [4]: CCTE_Shafer_MEA_acute_cross_correlation_area: CCTE's Neural Acute Assay for Area of Cross Correlation, Shafer Lab (AID 2284024).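 Also: area under pooled inter-electrode spike cross-correlation near zero lag as percent change from own baseline; curves fitted for loss of cross-correlation area so actives lower synchrony.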 Summed up:
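Percent change in well-wide cross-correlation area (window around zero lag) between 40 min baseline and 40 min post-compound recordings, 37 C; rat cortical cultures on MEA at DIV 13 or 15, dosed 0.03-40 uM, wells needing >/= 10 active electrodes.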

Assay [5] in a line: CCTE_Shafer_MEA_acute_cross_correlation_HWHM: CCTE's Neural Acute Assay for Cross Correlation at Half Width at Half Maximum, Shafer Lab (AID 2284026).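 Also: percent change per well from pre-dose baseline in spike cross-correlogram half width; hits are a decrease in cross-correlogram half width relative to DMSO.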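 As to outcome: spontaneous network firing of rat primary cortical neurons on multiwell microelectrode arrays.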 The essentials: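 Per-well percent change in cross-correlogram half width at half maximum, derived from 40-min recordings before and after compound (0.03-40 uM) at 37 C. Cultures were rat cortical neurons, DIV 13 or 15, with adaptive spike detection at 8x rms.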

Assay [6] in a line: CCTE_Shafer_MEA_acute_synchrony_index: CCTE's Neural Acute Assay for Synchrony, Shafer Lab (AID 2284027).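 Also: network synchrony index of spontaneous spiking in primary rat cortical neurons on MEAs; fitted for loss of signal so actives lower synchrony relative to DMSO.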 The essentials:
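Spontaneous firing of mature rat cortical networks is captured extracellularly on microelectrode arrays at 37 C, with wells needing ≥10 active electrodes. Each compound (0.03-40 uM) is judged by the change in synchrony index from baseline over 40 min.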

Assay [7] is described as follows: CCTE_Shafer_MEA_dev_firing_rate_mean: CCTE's Neural Network Formation Assay for Mean Firing Rate, Shafer Lab (AID 2284031).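 As to AC50: curve fitted for loss of firing so AC50 reflects decreased mean firing rate.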 The essentials: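 Developing rat cortical networks on MEA plates undergo 12-day compound exposure. Firing frequency, averaged across active electrodes, is integrated as area under the curve over four recording days, referenced to DMSO.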
Assay [8] is described as follows: CCTE_Shafer_MEA_dev_per_burst_spike_percent: CCTE's Neural Network Formation Assay for Percent of Spikes in a Burst, Shafer Lab (AID 2284032).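 As to AC50: fitted as a decrease in burst spike percentage below DMSO baseline.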 The essentials: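 Rat primary cortical neurons on 16-electrode MEA wells, dosed from plating day 0 for 12 days with renewal on DIV 5 and 9; spikes-in-bursts percentage averaged over bursting electrodes, collapsed as AUC across days 5, 7, 9, 12; loss direction versus DMSO.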

Assay [9] can be described thus: CCTE_Deisenroth_AIME_384WELL_CTox_Active: Cytotoxicity Assessment (CTOX) in CCTE's 384-well Estrogen Receptor Transactivation Assay with AIME metabolic competence (metabolism positive), Deisenroth Lab (AID 2284037; active = hit-call score of the fitted dose curve at least 0.9, where 1 is the maximum;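 also: chemicals first conditioned 2 h by alginate-bound induced rat liver S9 before cells; activity means signal loss indicating cell death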). Summed up:
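VM7Luc4E2 breast cells received medium pre-incubated 2 h with chemical over alginate microspheres holding induced male Sprague Dawley rat liver S9; viability read 24 h later by protease-substrate fluorescence. Loss of signal, bidirectional fit, 0.002–200 uM.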

The nature of assay [10]: CCTE_Shafer_MEA_dev_active_electrodes_number: CCTE's Neural Network Formation Assay for Number of Active Electrodes, Shafer Lab (AID 2284040; active = hit-call score of the fitted dose curve at least 0.9, where 1 is the maximum;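 also: potency for loss of active electrodes versus DMSO so lower counts are hits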). Summed up:
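Rat cortical primary cultures, 1.5 x 10^5 cells/well, PEI-coated MEA, laminin drop. Continuous exposure DIV 0–12; full media/compound change DIV 5, 9. Readout: electrodes with mean firing ≥5 spikes/min; AUC across days; loss vs DMSO.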

Assay [11] is described as follows: CCTE_Shafer_MEA_dev_burst_rate: CCTE's Neural Network Formation Assay for Burst Rate, Shafer Lab (AID 2284042).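 As to AC50: potency for loss of burst rate below DMSO control.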 The essentials:
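Developmental network assay measuring how 12-day exposure of rat cortical neuron cultures alters bursting on extracellular MEA recordings. Values are AUC of well-mean burst rate across four recording days, relative to DMSO vehicle.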

Assay [12] is described as follows: CCTE_Shafer_MEA_dev_bursting_electrodes_number: CCTE's Neural Network Formation Assay for Number of Bursting Electrodes, Shafer Lab (AID 2284043; active = hit-call score of the fitted dose curve at least 0.9, where 1 is the maximum;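 also: potency is for loss of bursting electrodes relative to DMSO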). The essentials:
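Primary rat cortical neurons were cultured on PEI-coated 48-well MEA plates (16 electrodes/well) and exposed from plating through day 12, with compound renewed at feeds on DIV 5 and 9. Electrodes bursting ≥1 per 2 min were counted on DIV 5, 7, 9, 12; trapezoidal AUC taken.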

A short description of assay [13]: CCTE_Shafer_MEA_dev_per_burst_interspike_interval: CCTE's Neural Network Formation Assay for Burst Interspike Interval, Shafer Lab (AID 2284044).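 Also: mean spike spacing inside bursts as AUC over recordings on days 5 7 9 12.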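 As to AC50: potency for a decrease of within-burst interspike interval below DMSO level.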 The essentials:
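Mean interspike interval within single-electrode bursts, averaged over bursting electrodes, from rat cortical cultures on MEA plates recorded on days 5, 7, 9 and 12. Continuous compound exposure from plating; trapezoidal AUC fitted downward relative to DMSO.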

Assay [14] in a line: CCTE_Shafer_MEA_dev_burst_duration_mean: CCTE's Neural Network Formation Assay for Mean Burst Duration, Shafer Lab (AID 2284045).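 As to AC50: curve fitted for loss meaning shorter burst duration than DMSO.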 The essentials: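 Primary rat cortical neurons on PEI-coated 16-electrode MEA wells, exposed from plating through day 12 with compound renewed at DIV 5 and 9; spontaneous activity recorded days 5, 7, 9, 12. Well-mean burst duration collapsed as trapezoidal AUC, fitted for loss versus DMSO.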

Assay [15] in a line: CCTE_Shafer_MEA_dev_interburst_interval_mean: CCTE's Neural Network Formation Assay for Mean Interburst Interval, Shafer Lab (AID 2284046).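 Also: well-mean interburst interval of bursting electrodes as AUC over four recording days; curve fitted for decrease in interburst interval relative to DMSO.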 Summed up: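 Network formation assay in primary rat cortical cultures, exposed from DIV 0 to 12. Mean interburst interval per well, integrated as AUC over four recordings.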
Assay [16] in a line: CCTE_Deisenroth_AIME_384WELL_CTox_Inactive: Cytotoxicity Assessment (CTOX) in CCTE's 384-well Estrogen Receptor Transactivation Assay without AIME metabolic competence (metabolism negative), Deisenroth Lab (AID 2284039; active = hit-call score of the fitted dose curve at least 0.9, where 1 is the maximum;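 also: cell viability via live-cell protease substrate cleaved to fluorescent probe; cells exposed 24 h to medium preincubated 2 h with alginate-water beads without S9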). The essentials: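 Fluorescence from a live-cell protease substrate, read after 24 h in VM7Luc4E2 cells, indicated viability. Test medium came from a 2 h AIME step without hepatic S9 (alginate-water microspheres); concentrations spanned 0.002 - 200 uM, single technical replicate per run.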

Assay [17] addresses Estrogen receptor (Homo sapiens) (UniProt P03372). In words: CCTE_Deisenroth_AIME_384WELL_LUC_Active: CCTE's 384-well Estrogen Receptor Transactivation Assay with AIME metabolic competence (ERTA luciferase; metabolism positive), Deisenroth Lab (AID 2284030; active = hit-call score of the fitted dose curve at least 0.9, where 1 is the maximum). Summed up:
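VM7Luc4E2 breast cells were given, for 24 hours, medium pre-incubated for 2 hours with parent chemical (0.002-200 uM, 10 concentrations) and alginate-encapsulated phenobarbital/beta-naphthoflavone-induced rat hepatic S9. Luciferase gain of signal was fitted against 17beta-estradiol; n=4 or more.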

For assay [18] the target is unchanged. As to the kind of experiment: CCTE_Deisenroth_AIME_384WELL_LUC_Inactive: CCTE's 384-well Estrogen Receptor Transactivation Assay without AIME metabolic competence (ERTA luciferase; metabolism negative), Deisenroth Lab (AID 2284038; active = hit-call score of the fitted dose curve at least 0.9, where 1 is the maximum;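 also: hits raise estrogen receptor luciferase signal so potencies reflect agonists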). The essentials:
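Chemicals (10-point series, 0.002 - 200 uM) were incubated 2 hours with alginate-water microsphere lids lacking S9, then the conditioned medium was transferred to VM7Luc4E2 breast cells for 24 hour. Luciferase induction was read by bioluminescence, fitted upward relative to 17beta-estradiol.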

For assay [19] the target is unchanged. In words: CCTE_Deisenroth_AIME_384WELL_LUC_Shift: CCTE's 384-well Estrogen Receptor Transactivation Assay with AIME metabolic competence data shift (ERTA luciferase; difference in metabolism positive and negative), Deisenroth Lab (AID 2284041).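 Also: shift is response with S9 minus without S9 so positive means metabolism raised ER signal.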 Summed up: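 Here, parent compounds undergo 2 h phase I metabolism by PB/BNF-induced rat S9 before 24 h transactivation in VM7Luc4E2 cells; the curve models S9-positive minus S9-negative response over a 10-point series.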

Several values for one entry are separate records, joined by “and”; a condition that tells them apart may be missing. Equal entries are not always repeated. Records with an inconclusive call do not appear. More than one record can exist for a structure, and the calls need not agree. Activity calls are given as the source filed them. The calls were made as follows, unless noted: active = hit-call score of the fitted dose curve at least 0.9, where 1 is the maximum; inactive = score below 0.9.

Chain of Estrogen receptor (Homo sapiens) (P03372 whole entry, looked up): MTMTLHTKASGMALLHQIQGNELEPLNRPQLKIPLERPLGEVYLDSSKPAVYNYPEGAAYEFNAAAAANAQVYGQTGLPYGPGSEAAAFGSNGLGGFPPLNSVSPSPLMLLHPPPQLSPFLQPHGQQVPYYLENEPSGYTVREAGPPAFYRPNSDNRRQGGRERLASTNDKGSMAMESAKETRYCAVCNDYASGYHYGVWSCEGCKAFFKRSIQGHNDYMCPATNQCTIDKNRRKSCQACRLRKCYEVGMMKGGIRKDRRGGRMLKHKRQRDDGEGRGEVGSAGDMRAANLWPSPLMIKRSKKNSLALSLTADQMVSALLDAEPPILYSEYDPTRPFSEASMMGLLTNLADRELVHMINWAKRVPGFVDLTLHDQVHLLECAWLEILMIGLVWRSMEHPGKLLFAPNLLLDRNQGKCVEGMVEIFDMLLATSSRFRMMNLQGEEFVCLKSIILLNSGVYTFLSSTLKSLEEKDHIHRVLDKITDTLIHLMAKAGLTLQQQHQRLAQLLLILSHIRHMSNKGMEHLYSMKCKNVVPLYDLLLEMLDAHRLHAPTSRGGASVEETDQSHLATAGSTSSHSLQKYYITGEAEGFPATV

With `COC(=O)Nc1nc2ccccc2[nH]1`, the compound was classed as inactive in assay [1], in [2], in [3], in assay [4], in assay [5] and in assay [6]. In addition, the compound was classed as inactive in assay [7], in [8], in [9], in [11], in [13] and in assay [14]. The compound was called inactive in [15]. Further, the figures for the AC50 in assay [10] and in assay [12] were 15.3 µM (active) and 12.5 µM (active), respectively.

In the case of `Clc1ccc(C(c2ccc(Cl)cc2)C(Cl)(Cl)Cl)cc1`, the outcome in assay [1], in assay [4], in assay [5], in assay [9] and in [14] was inactive. The AC50 in assay [2] is 4.35 µM (active); in assay [3] it was 4.24 µM (active); in assay [6] it was 10.6 µM (active); in assay [7], 7.7 µM (active) and 10.1 µM (active); in assay [8], 3.45 µM (active) and 6.66 µM (active); in assay [16], 160 µM (active). Besides, the AC50 is 4.02 µM (active) and 7.34 µM (active) in [10]; 7.69 µM (active) and 6.09 µM (active) in [11]; 3.96 µM (active) and 6.35 µM (active) in [12]; 7.74 µM (active) and 9.33 µM (active) in [13]; 7.67 µM (active) and 9 µM (active) in [15].

On to `O=Cc1ccco1`, for which the compound was classed as inactive in [1], in assay [2], in assay [3], in [4], in [5] and in assay [6].

Consider `Clc1ccc(C(c2ccc(Cl)cc2)C(Cl)Cl)cc1`, for which the concentration at half-maximal activity (AC50) in assay [1] is 6.77 µM (active); in assay [2], 2.69 µM (active); in assay [3], 7.42 µM (active); in assay [5], 11.4 µM (active); in assay [6] it was 4.76 µM (active); in assay [7], 8.59 µM (active). Moreover, the AC50 was 4.86 µM (active) in assay [8]; 4.66 µM (active) in [10]; 8.68 µM (active) in assay [11]; 6.19 µM (active) in assay [12]; 8.24 µM (active) in assay [13]; 8.61 µM (active) in [15]. Moreover, the compound was classed as inactive in assay [4] and in assay [14].

`c1ccc(NNc2ccccc2)cc1`: the outcome in [1], in assay [2], in assay [3] and in assay [4] was inactive. For the same compound, the AC50 in [5] was 29.7 µM (active); in assay [6] it was 29.6 µM (active).

For the compound `O=C(Oc1ccc(Br)cc1)N1CCN2CCC1CC2`, the compound was called inactive in [1], in assay [2], in assay [3], in assay [4], in [5] and in assay [6]. In addition, the result in [17], in [18] and in [19] was inactive.

Take `CCC(C)c1ccc(O)cc1` (configuration not stated): the half-maximal activity concentration (AC50) is 30 µM (active) in assay [1], 33.9 µM (active) in assay [3], 30.5 µM (active) in assay [5] and 30.5 µM (active) in [6]. Besides, the call in [2] and in [4] was inactive.

Take `CCCCCOC(=O)c1ccccc1C(=O)OCCCCC`: the AC50 is 4.73 µM (active) in [1]; 26.4 µM (active) in assay [3]; 2.82 µM (active) in assay [5]; 12.4 µM (active) in assay [6]; 19.8 µM (active) in assay [16]. In addition, the outcome in assay [2], in [4], in [17], in assay [9], in assay [18] and in assay [19] was inactive.

In the case of `CCC[CH2][Sn]([Cl])([CH2]CCC)[CH2]CCC`, the AC50 in assay [1] is 0.239 µM (active); in assay [2], 0.992 µM (active); in [3], 0.243 µM (active); in assay [4], 16.8 nM (active) and 54 nM (active); in assay [5], 0.463 µM (active); in [6], 237 nM (active) and 322 nM (active). The concentration at half-maximal activity (AC50) is 0.00892 µM (active) in [7]; 0.0758 µM (active) in assay [8]; 0.0428 µM (active) in assay [10]; 0.043 µM (active) in assay [11]; 0.0406 µM (active) in assay [12]; 0.0392 µM (active) in assay [13]. Moreover, the AC50 in assay [14] was 0.0302 µM (active); in [15] it was 0.0762 µM (active). The compound was classed as inactive in assay [1], in assay [2], in [3] and in assay [5].

On to `O=[N+]([O-])C(Br)(CO)CO`, for which the compound was called inactive in assay [1], in assay [4] and in assay [5]. The AC50 is 32 µM (active) in assay [2], 35.8 µM (active) in assay [3] and 30.9 µM (active) in assay [6].

By AC50 is commonly meant the midpoint of the concentration-response curve, whichever way the signal moves.
